Assay results taken from PubChem BioAssay (NCATS).
Several values for one entry are separate records, joined by “and”; a condition that tells them apart may be missing. Equal values may be shown once. Inconclusive results are not listed. Activity calls are given as the source filed them. Unless noted, calls come from the whole dose curve; as a rule, active = well fitted curve in the direction sought with a large enough effect; inconclusive = small, poorly fitted or top-dose-only effect, or another doubt; inactive = no such curve, though single readings can be large; an effect the other way counts as inactive or inconclusive.

What was measured:
[1] = qHTS for Activators of Parkin Expression: LOPAC Validation Assay (NLuc Reporter) (AID 720572; note: potency is the fitted concentration of half-maximal effect;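 for activation: 0% = DMSO and 100% = positive control compound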)
In short: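 Cells harboring the Parkin-promoter coincidence reporter were treated for 24 h at seven concentrations. NLuc output was measured sequentially after the FLuc channel and scaled between DMSO and positive control values.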

[2] = qHTS assay for environmental chemicals that activate the Aryl hydrocarbon Receptor (AhR) signaling pathway (AID 651777); conditions: 1A2-DRE human hepatoma cells, luciferase, 24 h; activation: stronger effect = higher value; note: % of control where 0% means no effect; nearly all actives have a fitted effect of over 15% in size
In short: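 Following a 24 hr incubation with test chemicals at 37 C and 5% CO2, 1A2-DRE human hepatoma cells received One-Glo reagent; after 30 min at room temperature, luciferase output reflected CYP1A2 induction via AhR.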

[3] = biological target: Peroxisome proliferator-activated receptor alpha (Homo sapiens) (UniProt Q07869); assay: qHTS assay for small molecule agonists of the peroxisome proliferator-activated receptor alpha (PPARalpha) signaling pathway (AID 651778); conditions: PathHunter PPARalpha complementation, chemiluminescence, 6 h; max response: stronger effect = higher value; note: potency is the fitted concentration of half-maximal effect; for max response: % of control where 0% means no effect
Chain of Peroxisome proliferator-activated receptor alpha (Homo sapiens) (Q07869 whole entry, looked up): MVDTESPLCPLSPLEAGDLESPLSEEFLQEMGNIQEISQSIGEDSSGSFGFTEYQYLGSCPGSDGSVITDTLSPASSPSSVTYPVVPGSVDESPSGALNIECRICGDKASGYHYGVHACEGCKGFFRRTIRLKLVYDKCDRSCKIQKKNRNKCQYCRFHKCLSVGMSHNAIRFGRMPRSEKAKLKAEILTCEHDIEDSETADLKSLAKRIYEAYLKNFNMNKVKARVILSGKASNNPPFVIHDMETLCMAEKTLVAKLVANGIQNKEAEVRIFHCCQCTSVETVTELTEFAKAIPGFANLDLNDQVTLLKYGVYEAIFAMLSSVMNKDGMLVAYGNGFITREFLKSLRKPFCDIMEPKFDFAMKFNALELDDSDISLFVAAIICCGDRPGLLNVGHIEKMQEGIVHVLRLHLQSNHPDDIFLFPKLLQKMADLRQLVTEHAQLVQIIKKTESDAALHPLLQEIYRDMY
In short: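 Cells plated at 2,000/well and held overnight at 37 C, 5% CO2, then compound added by pin tool for 6 hr; after PathHunter detection reagent and 60 min at room temperature, chemiluminescence from enzyme complementation was read.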

[4] = qHTS assay for small molecule agonists of the antioxidant response element (ARE) signaling pathway measured by Nrf2-dependant transcriptional activity - cell viability counter screen (AID 720653; active = well fitted curve in the direction sought with a large enough effect in the repeat runs; an effect the other way counts as inactive or inconclusive; note: % is set by controls: 0 for no effect and ±100 for the full control effect); conditions: ARE-bla HepG2 viability, CellTiter-Glo ATP luminescence, 16 h; stronger effect = lower value
In short: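 ARE-bla HepG2 cells (2,000/well) rested 5 hrs at 37C/5% CO2, then exposed to compounds in DMSO for 16 hrs. Viability was read in the same wells as intracellular ATP by luminescence, 30 min at room temperature after reagent addition.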

[5] = qHTS Assay for Identifying Gametocytocidal Compounds (AID 743244); note: potency is the fitted concentration of half-maximal effect;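 for max response: % is set by controls: 0 for no effect and ±100 for the full control effect; actives lower the fluorescent signal which means gametocytes are killed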; conditions: P. falciparum 3D7 stage III-V gametocytes, alamarBlue, 72 h; max response: stronger effect = lower value
In short: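 A resazurin-based viability read-out was applied to mature P. falciparum gametocytes: 72 h compound treatment, then 24 h dye incubation, with falling fluorescence signalling gametocytocidal effect.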

[6] = qHTS assay for cell viability of HEK293 cells (AID 743288); conditions: ATP luminescence (CellTiter-Glo), 18 h; max response: stronger effect = lower value; note: nearly all actives have a fitted effect of over 50% in size; note: potency is the fitted concentration of half-maximal effect; for max response: % is set by controls: 0 for no effect and ±100 for the full control effect
In short: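 Readout is luciferase-coupled ATP content (CellTiter-Glo luminescence, 30 min room temperature) as a measure of metabolically competent cells. Parental HEK293 cells were plated 5 h or more before compound addition, then treated 18 h at 37 C.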

[7] = qHTS assay for cell viability of the p53RE-bla HCT-116 cell line (AID 743292); note: % is set by controls: 0 for no effect and ±100 for the full control effect; nearly all actives have a fitted effect of over 55% in size
In short: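 After plating at 4,000 cells per well and a 5 h rest at 37 C, HCT-116 cells carrying p53RE-bla received test chemicals in DMSO. Sixteen hours later at 37 C, CellTiter-Glo was added and luminescence recorded following 30 min at room temperature.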

[8] = qHTS assay for small molecule agonists of the antioxidant response element (ARE) signaling pathway measured by Nrf2-dependant transcriptional activity (AID 720636; active = well fitted curve in the direction sought with a large enough effect in the repeat runs; an effect the other way counts as inactive or inconclusive;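 note: HepG2 cells with an ARE-driven luciferase reporter; % of control where 0% means no effect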)
In short: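 ONE-Glo luminescence, read 30 min after reagent addition at room temperature, reflected ARE reporter activity in HepG2 cells that had been incubated with compound for 16 hr at 37 C in 1% dialyzed FBS.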

[9] = biological target: Arylsulfatase A (Homo sapiens) (UniProt P15289); assay: qHTS screen for enhancers of Arylsulfatase A (ASA1): LOPAC Validation Assay (AID 720538)
Chain of Arylsulfatase A (Homo sapiens) (P15289 whole entry, looked up): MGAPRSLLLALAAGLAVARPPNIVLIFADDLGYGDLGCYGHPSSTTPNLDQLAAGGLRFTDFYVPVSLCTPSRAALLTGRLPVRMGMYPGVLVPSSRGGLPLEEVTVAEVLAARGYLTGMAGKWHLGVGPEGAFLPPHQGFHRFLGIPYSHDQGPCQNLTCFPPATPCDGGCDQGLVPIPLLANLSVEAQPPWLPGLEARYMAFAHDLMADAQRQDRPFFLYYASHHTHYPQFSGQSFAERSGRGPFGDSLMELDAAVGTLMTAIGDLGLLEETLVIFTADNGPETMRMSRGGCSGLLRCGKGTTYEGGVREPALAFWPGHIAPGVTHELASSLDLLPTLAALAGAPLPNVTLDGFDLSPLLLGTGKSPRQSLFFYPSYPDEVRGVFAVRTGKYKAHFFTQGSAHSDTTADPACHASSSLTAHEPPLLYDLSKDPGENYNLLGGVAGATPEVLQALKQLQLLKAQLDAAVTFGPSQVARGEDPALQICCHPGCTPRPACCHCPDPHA
In short: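 Enhancer assay in patient-derived MLD fibroblasts carrying ASA-I179S: 48 h compound exposure at 37 C, then 14 h room-temperature pNCS turnover (0.5 mM final) in lysis buffer. Read by fluorescence at 525/598 nm after NaOH stop.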

[10] = qHTS for compounds that reverse cellular toxicity of Amyloid beta (A-beta) peptide in yeast: LOPAC Validation Assay (AID 720559);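 note: plate controls were DMSO for no effect and equimolar ferric chloride plus clioquinol rescue for full effect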
In short: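 Rescue of A-beta toxicity was scored as yeast growth by 600 nm absorbance after 48 hr at 30 C with compound. Normalization used DMSO (negative) and equimolar ferric chloride plus clioquinol (positive).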

[11] = qHTS for Activators of Parkin Expression: LOPAC Validation Assay (FLuc Reporter) (AID 720573;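 note: 0% = DMSO and 100% = positive control compounds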)
In short: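 FLuc signal from Parkin-promoter coincidence reporter neuronal cells, normalized to DMSO and positive control (100%). Cells (1,500/well) pre-incubated 24 h, then exposed to LOPAC compounds in 7-point dose response for 24 h at 37 C, 5% CO2.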

[12] = biological target: T1, Hexokinase-4 (Homo sapiens) + Glucokinase regulatory protein (Homo sapiens) (UniProt P35557+Q14397); assay: qHTS assay for inhibitors of recombinant human GCK-GKRP interaction: Diaphorase-coupled assay (AID 743205)
T1 sequence (P35557 whole entry, looked up): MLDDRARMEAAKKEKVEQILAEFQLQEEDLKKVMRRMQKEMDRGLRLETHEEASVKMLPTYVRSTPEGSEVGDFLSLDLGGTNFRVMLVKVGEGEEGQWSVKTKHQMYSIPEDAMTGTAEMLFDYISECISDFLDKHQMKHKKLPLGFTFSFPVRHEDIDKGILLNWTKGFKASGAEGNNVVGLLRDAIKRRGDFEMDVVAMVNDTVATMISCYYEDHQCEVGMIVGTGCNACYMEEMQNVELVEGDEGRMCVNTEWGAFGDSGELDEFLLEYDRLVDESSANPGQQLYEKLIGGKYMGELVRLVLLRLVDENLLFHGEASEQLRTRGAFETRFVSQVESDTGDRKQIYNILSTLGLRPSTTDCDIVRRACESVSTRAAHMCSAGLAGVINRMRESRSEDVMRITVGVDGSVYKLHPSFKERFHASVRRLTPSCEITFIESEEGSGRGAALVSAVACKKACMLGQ
T1 sequence (Q14397 whole entry, looked up): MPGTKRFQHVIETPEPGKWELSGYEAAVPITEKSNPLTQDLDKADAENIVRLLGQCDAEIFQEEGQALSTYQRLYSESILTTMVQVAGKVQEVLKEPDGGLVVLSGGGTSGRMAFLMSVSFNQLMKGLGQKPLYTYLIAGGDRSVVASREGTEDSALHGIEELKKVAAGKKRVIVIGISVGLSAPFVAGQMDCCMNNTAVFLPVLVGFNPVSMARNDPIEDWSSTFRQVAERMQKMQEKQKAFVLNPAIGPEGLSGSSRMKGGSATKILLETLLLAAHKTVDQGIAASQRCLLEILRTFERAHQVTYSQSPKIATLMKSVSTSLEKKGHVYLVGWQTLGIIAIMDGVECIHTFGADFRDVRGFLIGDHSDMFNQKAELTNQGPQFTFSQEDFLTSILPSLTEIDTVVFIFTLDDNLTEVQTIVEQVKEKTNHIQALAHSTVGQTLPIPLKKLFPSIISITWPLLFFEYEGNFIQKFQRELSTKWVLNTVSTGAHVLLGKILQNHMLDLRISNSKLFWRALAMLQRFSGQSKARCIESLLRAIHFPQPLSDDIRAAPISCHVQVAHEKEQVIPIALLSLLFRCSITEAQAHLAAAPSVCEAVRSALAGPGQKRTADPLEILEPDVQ
In short: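 A kinetic fluorescence read (Ex 525/Em 590 nm, every minute for 30 minutes) tracked resorufin from a G6PDH-diaphorase coupled GCK reaction. It contained 10 nM GST-GCK, 10 nM FLAG-GKRP, 5 mM glucose, 0.4 mM ATP in Hepes pH 7.6. Normalized to with/without-enzyme DMSO controls.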

[13] = biological target: T1, Hexokinase-4 (Homo sapiens) + Glucokinase regulatory protein (Homo sapiens); assay: qHTS assay for inhibitors of recombinant human GCK-GKRP interaction: ADP-Glo assay (AID 743206);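 note: plate controls were DMSO plus enzyme for no effect and no enzyme for full effect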
In short: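 Pin-transferred compounds meet a 15 nM GST-GCK/15 nM FLAG-GKRP/2 uM S6P mix (dispense concentrations). ATP is then added to 0.4 mM final with 5 mM glucose, and the reaction runs 60 min at room temperature. ADP is quantified luminescently.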

[14] = biological target: T1, Hexokinase-4 (Homo sapiens) + Glucokinase regulatory protein (Homo sapiens); assay: qHTS assay for inhibitors of recombinant human GCK-GKRP interaction: HTRF assay (AID 743207);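 note: 0% = DMSO with GCK present and -100% = DMSO wells lacking GCK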
In short: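 After 60 min equilibration at room temperature with anti-FLAG XL665 and anti-GST antibodies, FRET ratio (665/615 nm, excitation 320 nm) was read. Proteins: GST-GCK and FLAG-GKRP, each 5 nM, plus 2 uM S6P, pH 7.1 buffer; GCK-free wells define minimum signal.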

[15] = biological target: Nuclear receptor ROR-gamma (Homo sapiens) (UniProt P51449); assay: qHTS assay for small molecule antagonists of the retinoid-related orphan receptor gamma (ROR-gamma) signaling pathway (AID 651802); note: nearly all actives have a fitted effect of over 60% in size; note: potency is the fitted concentration of half-maximal effect
Chain of Nuclear receptor ROR-gamma (Homo sapiens) (P51449 whole entry, looked up): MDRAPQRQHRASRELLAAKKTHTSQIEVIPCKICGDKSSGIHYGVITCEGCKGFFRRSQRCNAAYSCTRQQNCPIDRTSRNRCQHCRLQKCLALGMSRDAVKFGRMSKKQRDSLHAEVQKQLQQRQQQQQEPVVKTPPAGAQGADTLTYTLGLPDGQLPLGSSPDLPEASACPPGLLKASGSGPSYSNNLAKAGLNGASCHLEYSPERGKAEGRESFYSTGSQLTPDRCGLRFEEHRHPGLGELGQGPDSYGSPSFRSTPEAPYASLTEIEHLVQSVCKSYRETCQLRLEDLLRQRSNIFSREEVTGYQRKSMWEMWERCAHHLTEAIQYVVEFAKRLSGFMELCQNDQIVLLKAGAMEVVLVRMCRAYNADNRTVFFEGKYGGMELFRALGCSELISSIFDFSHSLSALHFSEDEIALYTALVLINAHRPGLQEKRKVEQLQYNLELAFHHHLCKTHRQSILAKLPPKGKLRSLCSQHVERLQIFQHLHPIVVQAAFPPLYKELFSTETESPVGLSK
In short: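 Steps: cells dispensed; compound or DMSO transferred by pin tool; doxycycline added to induce the ROR response element-driven luciferase; plates held 16hr at 37C; ONE-Glo added and luminescence measured.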

[16] = qHTS assay for small molecule antagonists of the retinoid-related orphan receptor gamma (ROR-gamma) signaling pathway - cell viability counter screen (AID 720652; active = well fitted curve in the direction sought with a large enough effect in the repeat runs; an effect the other way counts as inactive or inconclusive;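 note: compound exposure lasted 16 hr before ATP read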; note: potency is the fitted concentration of half-maximal effect)
In short: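 Steps: seed CHO cells bearing TET-inducible ROR and ROR response element-luciferase; rest 5 hr at 37 C; add compound, then doxycycline; incubate 16 hr; add CellTiter-Glo and read luminescence as ATP-based viability.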

[17] = biological target: Tyrosine-protein kinase Yes (Homo sapiens) (UniProt P07947); assay: qHTS for small molecule inhibitors of Yes1 kinase: Primary Screen (AID 686947);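 note: plate controls were DMSO with enzyme for no effect and no-enzyme DMSO wells for full effect; nearly all actives have a fitted effect of over 60% in size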
Chain of Tyrosine-protein kinase Yes (Homo sapiens) (P07947 whole entry, looked up): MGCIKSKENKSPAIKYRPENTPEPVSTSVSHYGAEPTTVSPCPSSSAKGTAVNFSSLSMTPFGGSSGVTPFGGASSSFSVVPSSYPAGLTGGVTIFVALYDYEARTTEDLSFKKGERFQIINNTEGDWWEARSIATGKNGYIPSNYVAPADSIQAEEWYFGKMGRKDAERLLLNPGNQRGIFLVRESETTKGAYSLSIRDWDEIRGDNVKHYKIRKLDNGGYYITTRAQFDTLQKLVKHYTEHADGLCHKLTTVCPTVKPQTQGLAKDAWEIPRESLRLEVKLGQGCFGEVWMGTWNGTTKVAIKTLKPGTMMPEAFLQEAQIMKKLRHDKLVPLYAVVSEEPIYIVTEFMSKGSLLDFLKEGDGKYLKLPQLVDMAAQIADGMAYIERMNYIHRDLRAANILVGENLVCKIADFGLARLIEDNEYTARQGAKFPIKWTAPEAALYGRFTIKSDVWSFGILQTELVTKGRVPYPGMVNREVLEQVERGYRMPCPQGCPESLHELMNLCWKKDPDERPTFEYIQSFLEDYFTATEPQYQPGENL
In short: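 ADP-Glo luminescence reports ADP formed by 4 nM Yes1 phosphorylating poly(E4Y) (0.3 mg/mL) with 0.1 mM ATP for 60 min at room temperature, following 20 min compound preincubation; normalised between DMSO wells with and without enzyme.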

[18] = qHTS for small molecule inhibitors of Yes1 kinase: Counter Assay (AID 686950);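 note: no kinase present so only ADP-Glo detection of a fixed ADP amount is tested; luminescence from ADP-Glo reporting ADP in a fixed ATP and ADP mixture; 0% = DMSO wells with ATP plus ADP and -100% = ATP-only wells without ADP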
In short: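 Measuring interference with ADP-Glo, the assay ran 60 min at room temperature on an ATP/ADP mix lacking enzyme. Values were normalized to ATP-plus-ADP (maximum) and ATP-only (minimum) DMSO controls.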

[19] = qHTS profiling for inhibitors of Plasmodium falciparum (3D7) proliferation (AID 743322; call rule not given here;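 note: infected erythrocytes exposed to compound for 72 h before lysis; 100% = DMSO vehicle wells and 0% = 0.29 µM artemisinin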); conditions: P. falciparum 3D7 proliferation; at 28.7 µM (top of the series)
In short: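 Parasite DNA was quantified by SYBR Green I fluorescence (ex 485, em 535 nm) after overnight lysis in saponin/Triton buffer at room temperature. Cultures at 0.3% parasitemia and 2.5% hematocrit were first exposed to compound for 72 h at 37 C; signals were normalised to artemisinin (0.29 uM) and vehicle wells.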

[20] = qHTS profiling for inhibitors of Plasmodium falciparum (DD2) proliferation (AID 743323; call rule not given here); conditions: lower = more inhibition; at 28.7 µM (top of the series)
In short: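 Parasite DNA quantified by SYBR Green fluorescence (ex 485, em 535 nm) after saponin/Triton lysis and overnight dark incubation. Cultures: 0.3% parasitemia, 2.5% hematocrit, 72 h, 37 C; data scaled between DMSO and 0.29 uM artemisinin.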

COC(=O)C1=C(C)NC(C)=C(C(=O)OC)C1c1ccccc1[N+](=O)[O-]
active: Potency [1] 23.1 µM

COP(=S)(OC)Oc1ccc(Sc2ccc(OP(=S)(OC)OC)cc2)cc1
inactive: activation [2] 6.46% | max response [3] 7.57% | max response [4] -17.2% | max response [5] 1.05% | max response [6] -12.2% | outcome [7]

O=C(NC(=O)c1c(F)cccc1F)Nc1cc(Cl)c(OC(F)(F)C(F)C(F)(F)F)cc1Cl (stereo not drawn)
inactive: activation [2] 0.163% | max response [3] 14.7% | Potency [8] | max response [4] -21.7% | max response [5] 13.1% | max response [6] -27.8% | outcome [7]

COc1ccc(C(=O)N2CCCC2=O)cc1
inactive: Potency [9] | outcome [10] | Potency [1] | outcome [11] | outcome [12] | outcome [13] | outcome [14] | max response [5] -3.61% and 29.8%

N#Cc1nn(-c2c(Cl)cc(C(F)(F)F)cc2Cl)c(N)c1S(=O)C(F)(F)F (stereo not drawn)
inactive: activation [2] 2.36% | max response [3] -0.478% | Potency [8] | max response [4] -35.8% | max response [5] 6.82% | max response [6] -24.4% | outcome [7]

O=C(CCl)c1ccc(Cl)cc1Cl
active: Potency [15] 7.5 µM | Potency [16] 21.1 µM | Potency [6] 14.1 µM
inactive: activation [2] 0.547% | max response [3] -0.884% | max response [5] 14.5% and 7.69%

O=C(O)c1nn(Cc2ccc(Cl)cc2Cl)c2ccccc12
60.1%: activity, percent of control [20]
86.6%: remaining parasite growth % (stronger effect = lower value) [19]
inactive: outcome [17] | outcome [18] | Potency [9] | outcome [10] | Potency [1] | outcome [11] | outcome [12] | outcome [13] | outcome [14] | max response [5] -7.97% and 31%

CCC(=O)O[C@H]1CC[C@H]2[C@@H]3CCC4=CC(=O)CC[C@]4(C)[C@H]3CC[C@]12C
inactive: activation [2] -0.665% | max response [3] -1.43% | Potency [8] | max response [4] -2.38% | max response [5] 11.3% | max response [6] -26.1% | outcome [7]

Oc1c(Br)cc(Br)cc1Br
active: Potency [3] 39.8 µM and 35.5 µM
inactive: activation [2] 1.96% and 1.41% | Potency [8] | Potency [16] | max response [4] -5.17% and -2.6% | max response [5] -0.35% | max response [6] -15.1% and -2.12% | outcome [7]

Oc1ccc(Cl)cc1Cc1cc(Cl)ccc1O
inactive: max response [3] 4.36% | Potency [8] | max response [4] -12%

CCCCCCCCCCCC[N+](C)(C)CCOc1ccccc1
active: Potency [15] 10.6 µM | Potency [16] 26.6 µM | Potency [5] 8.91 µM
inactive: activation [2] -2.77% | max response [3] -0.963% | Potency [8] | max response [4] -6.97% | outcome [7]

CC[n+]1c(-c2ccccc2)c2cc(N)ccc2c2ccc(N)cc21
inactive: activation [2] 11.3% | max response [3] -2.33% | Potency [15] | Potency [8] | Potency [16] | max response [4] -16.8% | outcome [7]
active: Potency [5] 1.41 µM and 6.31 µM

CCCCCCCCC(=O)NCc1ccc(O)c(OC)c1
inactive: max response [3] 1.45% | Potency [8] | max response [4] -1.94% | max response [5] -2.23% | max response [6] -11.8% | outcome [7]

C[C@@H]1C[C@@H]([C@H](O)CC2CC(=O)NC(=O)C2)C(=O)[C@@H](C)C1
inactive: max response [3] -1.34% and -7.61% and -0.958% | Potency [8] | Potency [16] | max response [4] 15.1% and 0.954% and 3.58% | outcome [7]
-0.0842%: remaining parasite growth % (stronger effect = lower value) [19]
0.342%: activity, percent of control [20]
active: Potency [15] 150 nM and 237 nM | Potency [5] 2.82 µM | Potency [6] 0.126 µM

Brc1c(NC2=NCCN2)ccc2nccnc12
inactive: Potency [9]

CCCCCCCCCCCCCCCC[n+]1ccccc1
active: Potency [15] 1.19 µM | Potency [5] 7.08 µM
inactive: Potency [8]

Oc1ccc(Cl)cc1Sc1cc(Cl)ccc1O
inactive: Potency [8]
active: Potency [15] 15 µM

CCOP(=S)(OCC)O/N=C(\C#N)c1ccccc1
inactive: activation [2] 9.33% | max response [3] -3.05% | max response [4] 4.22% | max response [5] -3.66% | max response [6] -1.29% | outcome [7]

COP(=O)(OC)OC=C(Cl)Cl
inactive: activation [2] 2.56% [middle of 4 runs] | max response [3] -1.1% [middle of 4 runs] | Potency [15] | Potency [8] | Potency [16] | max response [4] -9.52% [middle of 4 runs] | max response [5] -6.93% | max response [6] -9.07% [middle of 4 runs] | outcome [7]
